Measured values as given in PubChem BioAssay AID588856 (National Center for Advancing Translational Sciences (NCATS), 2011).
“And” between values parts separate entries of the source, which are not always exact repeats. Equal entries are not always repeated. About 3,100 (0.76%) of roughly 410,000 compounds were called active. Where a call stands in place of a potency, no number is given. Calls come from the whole dose curve; as a rule, active = well fitted cell-killing curve with a large enough effect; inactive = no such curve, though single readings can be large or run the other way. Many of the other results were omitted from the sample, so actives are more common in it than they were. Where a structure was tested more than once in an assay, its records may differ in their call.

experiment: qHTS for Inhibitors of TGF-b: Cytotox Counterscreen; conditions: HepG2 CAGA-GFP viability, ATP luminescence, 18 h; series mostly up to 46.1 µM
Method in brief: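 HepG2 CAGA-GFP cells (1000/well, DMEM with 1% FBS) received compound, then TGF-beta at 500 pg/mL final, and were incubated 18 hours at 37 degrees C. Viability was read by CellTiter-Glo luminescence. Media-only wells were set as complete cell-killing and DMSO as no toxicity.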
Potency is the fitted concentration of half-maximal effect.

| SMILES | Potency |
| --- | --- |
| CC(C)c1nnc(NC(=O)COC(=O)/C=C/c2ccc([N+](=O)[O-])cc2)s1 | inactive |
| COc1ccccc1CNC(=O)CS(=O)(=O)c1cccc2nsnc12 | inactive |
| CCOC(=O)Cn1c(=O)n(-c2ccccc2OC)c2nc(-c3cccc(F)c3)nc(C(N)=O)c21 | inactive |
| O=C(Nc1ccc2c(c1)OCCO2)C(C1CC1)N1CCC(Cc2ccccc2)CC1 (stereo unspecified) | 15.8 µM (active) |
| COc1cc(/C=C/c2ccc(/C=C/c3cc(OC)c(OC)c(OC)c3)cc2)cc(OC)c1OC | inactive |
| COc1ccccc1CNS(=O)(=O)c1cc(Br)cc2c1N(C(C)=O)C(C)C2 (stereo unspecified) | inactive |
| CCN(CC)/[N+]([O-])=N/Oc1cc(O/[N+]([O-])=N/N2CCCC2CO)c([N+](=O)[O-])cc1[N+](=O)[O-] (stereo unspecified) | inactive |
| Nc1ncnc2nnsc12 | inactive |
| Cc1cccc(CC(=O)N2CC(=O)Nc3ccc(F)cc3C2c2ccccc2)c1 (stereo unspecified) | inactive |
| CCc1ccc(CNC(=O)c2cc3cc4ccc(OC)cc4nc3o2)cc1 | inactive |
| O=C1C[C@@H](c2ccc3ccccc3c2)N1S(=O)(=O)c1ccccc1[N+](=O)[O-] | inactive |
| COc1ccc(N2CCN(c3nc(-c4ccccc4F)nc4ccccc34)CC2)cc1 | inactive |
| COc1ccc(C(=O)/C=C/c2cccnc2)c(OC)c1 | 15.8 µM (active) |
| Cc1cc2nc(-c3ccc(NC(=O)c4cc5ccccc5o4)cc3)oc2cc1C | inactive |
| CCc1ccc(CNC(=O)C2CCN(c3nnc(C)c4c(C)n(-c5ccc(C)cc5)nc34)CC2)cc1 | inactive |
| CN(C)c1ccc(/C=C/c2c3ccccc3nc3ccccc23)cc1 | inactive |
| CC(C)(C)c1ccc(C(=O)C[N+]2(C)CCCc3ccccc32)cc1 (stereo unspecified) | inactive |
| Cc1ccc2c(=O)cc(C(=O)Nc3sc4c(c3C(=O)NCc3cccnc3)CCCC4)oc2c1 | inactive |
| CSc1ccc(CCNC(=O)c2cc(C)nc3c2c(C)nn3-c2cccc(F)c2)cc1 | inactive |
| CCOC(=O)c1ccc(N2C(=O)c3n[nH]c(C)c3C2c2ccc(O)c(OC)c2)cc1 (stereo unspecified) | inactive |
| O=C(CSc1nc(Nc2ccc(F)c(F)c2)c2ccccc2n1)c1ccc(Cl)cc1 | inactive |
| COc1ccccc1C(=O)N/C(=C/c1ccco1)C(=O)Nc1ccc(C(=O)O)cc1 | inactive |
| CCc1ccccc1NC(=O)c1ccc2nc(CCc3ccccc3)oc2c1 | inactive |
| CC1=C/C(=N\OS(=O)(=O)c2ccccc2)C=CC1=O | 12.6 µM (active) |

| SMILES | Potency |
| --- | --- |
| CN1c2ccc(C=O)c3c(C=O)ccc(c23)N(C)C1(C)C | 11.2 µM (active) |
| Cc1ccc(-c2cnc(C3CC3)o2)cc1S(=O)(=O)Nc1cccc(C)c1C | inactive |
| NC(=O)COc1ccc(/C=N/NC(=O)C2CCCN2S(=O)(=O)c2ccc(Cl)cc2)cc1 (stereo unspecified) | inactive |
| CCOCCCNC(=O)c1c(NC(=O)c2nc(SC)ncc2Cl)sc2c1CCCC2 | inactive |
| CCCCCCC1(C)NC(c2ccc3c(c2)OCO3)=CC(c2ccccc2O)N1 (stereo unspecified) | inactive |
| CCOc1ccc(N(CC)C(=O)C2CCN(S(=O)(=O)c3cccc4nonc34)CC2)cc1 | inactive |
| O=C1Nc2cc(C(=O)N3CCC(N4CCCCC4)CC3)ccc2S/C1=C\c1ccccc1 | inactive |
| Cc1cccc(NC(=O)c2nc(S(=O)(=O)Cc3ccccc3)ncc2Cl)c1 | 11.2 µM (active) |
| NCCCNC(=S)NCCCN(Cc1ccc(Cl)cc1)c1ccc(Br)cn1 | inactive and 17.8 µM (active) |
| CCCN(C(=O)Cn1ncc2c([nH]c3ccc(C)cc32)c1=O)c1ccccc1C | inactive |
| CNS(=O)(=O)c1ccc(NC(=O)Nc2ccc3c(c2)OCO3)cc1 | inactive |
| O=C(Nc1nc2ccc(F)cc2s1)c1nc(SCc2ccccc2F)ncc1Cl | inactive |
| Cc1cccc(NC(=O)c2ccc(COc3ccccc3[N+](=O)[O-])o2)n1 | inactive |
| COc1cccc(CNCCSc2nnnn2C)c1OCc1ccccc1Cl | inactive |
| Cc1csc(NCC(=O)c2c[nH]c3ccccc23)n1 | inactive |
| CCN(CC)c1ccc(NC(=O)CN2CCN(CC(=O)Nc3ccc(Cl)cc3)CC2)cc1 | inactive |
| COc1ccc(-c2cc(C(=O)NCc3cc(OC)c(OC)c(OC)c3)[nH]n2)cc1 | inactive |
| COc1ccc(CN(C(=O)CSc2nnc(-c3ccc(OC)c(OC)c3)o2)c2ccc(F)cc2)cc1 | inactive |
| CCCSc1ncc(Cl)c(C(=O)Nc2c(C(=O)Nc3ccccc3)oc3ccccc23)n1 | inactive |
| Nc1ccccc1N | inactive |
| Cc1cc(C)cc(OC(C)C(=O)Nc2nc3c(s2)CCCC3)c1 (stereo unspecified) | inactive |
| CCn1c(C)c(C)c2cc(C(=O)N3CCN(c4cccc(C)c4C)CC3)ccc21 | inactive and 17.8 µM (active) |
| Cc1cnc(NC(=O)c2ccccn2)s1 | 5.01 µM (active) |
| CCOc1ccc(Nc2c(S(=O)(=O)c3ccccc3)cnc3ccccc23)cc1 | inactive |

| SMILES | Potency |
| --- | --- |
| CCOC(=O)C1CCCN(C(=O)c2ccc3c(c2)sc2nc(-c4ccc(CC)cc4)cn23)C1 (stereo unspecified) | inactive |
| CCn1c(=O)c(=O)[nH]c2c(=O)oc3ccc(S(=O)(=O)Nc4ccc(OC)cc4)cc3c21 | inactive |
| COc1ccccc1N1CCN(c2ncnc3onc(-c4cccc(Cl)c4)c23)CC1 | inactive |
| CC1=C(C(=O)Nc2ccccc2)C(c2ccc(C)cc2)n2nc(SCc3ccccc3C)nc2N1 (stereo unspecified) | inactive |
| COc1ccc(CS(=O)/C(Cl)=C(/Cl)C(=O)Nc2ccc(OC)nc2)cc1 (stereo unspecified) | 14.1 µM (active) |
| O=C(Nc1ccc(Br)cn1)c1ccc([N+](=O)[O-])o1 | 17.8 µM (active) |
| CCc1ccc2oc(-c3ccc(NC(=O)c4cc5ccccc5o4)cc3)nc2c1 | inactive |
| Cc1ccc(-c2nn(CCC(=O)Nc3ccc(Cl)c(Cl)c3)c(=O)c3ccccc23)cc1 | inactive |
| O=C(NC1(C(F)(F)F)N=C(c2ccccc2)N(C2CCCCC2)C1=O)c1ccccc1F (stereo unspecified) | inactive |
| COc1ccc(NC(=O)CSc2nccn2C2CCCC2)cc1OC | inactive |
| COc1ccc(/C=C/c2ccnc3ccccc23)cc1OC | inactive |
| CCCC(=O)Nc1cc2nn(-c3ccccc3)nc2cc1C | inactive |
| COc1ccc(C2CC(c3cccc(OC)c3)=NN2c2ccc(S(N)(=O)=O)cc2)cc1 (stereo unspecified) | inactive |
| COc1ccc(CCNCc2c(-c3ccccc3)n(C)c3ccccc23)cc1 | 12.6 µM (active) |
| CCCN(CCC)CCCNC(=O)Cn1ncc2c3ccccc3n(Cc3ccccc3)c2c1=O | inactive |
| COc1cccc(CNC(=O)c2ccc3c(c2)sc2nc(-c4cccc(OC)c4)cn23)c1 | inactive |
| O=C1OC(C(=O)Nc2cccc(Br)c2)Cc2ccccc21 (stereo unspecified) | inactive |
| CCOC(=O)C[C@H]1c2ccc(C(F)(F)F)cc2S(=O)(=O)N1c1ccccc1 | inactive and 7.08 µM (active) |
| O=c1[nH]c2cc(Br)ccc2n2cccc12 | inactive |
| O=C(Nc1ccc(-c2nc3cc(NC(=O)c4ccccc4Cl)ccc3o2)cc1)c1ccccc1Cl | inactive |
| COc1cccc(CNc2nccn(-c3ccc(OC)c(OC)c3)c2=O)c1 | inactive |
| CCCSC(=S)NC1CCS(=O)(=O)C1 (stereo unspecified) | 11.2 µM (active) |
| CCS(=O)(=O)c1nc(S(=O)(=O)c2ccc(C)cc2)c(NCc2ccc(Cl)cc2)s1 | inactive |
| Cc1ccc(C)c(N2CCN(CCCNC(=O)Nc3ccc(Cl)cc3)CC2)c1 | 10 µM (active) |

| SMILES | Potency |
| --- | --- |
| Cc1ccc(C)c(S(=O)(=O)n2nc(C)c(S(=O)(=O)N3CCC(C)CC3)c2C)c1 | inactive |
| Oc1cccc2cc(-c3ccncc3)cnc12 | 2.82 µM (active) |
| CC(C)S(=O)(=O)c1oc(-c2ccc(F)cc2)nc1S(=O)(=O)c1ccc(F)cc1 | 2 µM (active) |
| CCOc1ccc(C(=O)/C=C/c2cn(CC(O)CN3CCCCCC3)c3ccccc23)cc1 (stereo unspecified) | 11.2 µM (active) |
| CC(C)(C)n1ncc2c(=O)n(Cc3ccc(C(=O)c4ccccc4)cc3)cnc21 | inactive |
| COc1ccc(NC(=O)Cn2c(=O)n(CCC(C)C)c(=O)c3cccnc32)cc1Cl | inactive |
| Clc1cccc[n+]1CCCC[n+]1ccccc1Cl | inactive |
| O=C(CSc1nc(=O)[nH]c2c1CCCC2)Nc1cc(C(F)(F)F)ccc1Cl | inactive |
| CCOC(=O)N1CCc2c(sc3c2C(=O)NC(c2ccccc2F)N3)C1 (stereo unspecified) | inactive |
| O=C(C1COc2ccccc2O1)N(Cc1cccnc1)c1nc2c(F)cc(F)cc2s1 (stereo unspecified) | inactive |
| CCS(=O)(=O)c1ncc(N(Cc2ccc(F)cc2)Cc2ccco2)c(C(=O)Nc2cc(C)ccc2C)n1 | inactive |
| CCCCCCn1nnc2sc(-c3ccccc3)cc2c1=O | inactive |
| CCOc1ccc(NC(=O)c2cc(S(=O)(=O)N3CCCC3)c[nH]2)cc1 | inactive |
| COc1ccc(C(=O)COC(=O)C(O)c2ccccc2)c(OC)c1 (stereo unspecified) | inactive |
| CCOC(=O)c1cnc2sccn2c1=O | inactive |
| CCC(C)CN1CCC(CO)(Cc2ccccc2Cl)CC1 (stereo unspecified) | inactive |
| Cc1ccc(N(Cc2ccccc2O)C(=O)c2ccccc2F)cc1 | inactive |
| O=C1O/C(=C\c2ccc(O)cc2)C(O)=C1c1ccc(O)cc1 | inactive |
| CC(C)(C)OC(=O)C[C@@H]1C/C=C\C[C@@H](CC(=O)N[C@H](CO)Cc2ccccc2)C(=O)NC[C@@H](c2ccccc2)OC1=O | inactive |
| COc1cc(OC)c(OC)cc1/C=C1\C=Cc2ccccc21 | inactive |
| CC(Nc1nc(C(F)(F)F)nc2ccccc12)c1cccs1 (stereo unspecified) | 22.4 µM (active) |
| OCCNc1nc(Nc2ccc(Cl)c(Cl)c2)nc2ccccc12 | 12.6 µM (active) |
| CC(C)OCCCn1c(SCC(=O)c2ccccc2)nc2c(sc3ccccc32)c1=O | inactive |
| CCCCC(=O)N(C)c1c(CC)nc2c(OCc3ccc(Cl)cc3Cl)cccn12 | 12.6 µM (active) |
